esBAF inh – blocks esBAF chromatin remodeling in mouse ES cells | Bmi1-luciferase knock-in reporter, 24 h; 100% = twice the neutral-well signal | reporter increase, % at 12.5 µM | 350,000 tested, 2% active; in the data active = activation above about 40%;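 note: 0% = median of the plate's neutral control wells and 100% = double that signal; a rise in the Bmi1 reporter signal indicates esBAF inhibition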
Wnt bcat act – Wnt/beta-catenin pathway activation | activation, % at 9.35 µM | AID 743398 | Wnt/beta-catenin reporter cell assay, activator, plate reader | 300,000 tested, 1.2% active; in the data active = activation above about 30%, passing the limit was not always enough;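 note: 0% = neutral control wells and 100% = positive control wells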
C2C12 statin – suppression of simvastatin myotoxicity. C2C12 myotubes + simvastatin, ATP luminescence, 48 h; scaled: DMSO 0, geranylgeraniol control 100. rescue of ATP level, % at 7.49 µM. 330,000 tested, 0.78% active. AID 602340;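 active = mean ATP rescue above about 67%, or every replicate alone reaching that limit, limit read from the data, passing the limit was not always enough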;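 note: myotubes were challenged with 10 µM simvastatin during compound exposure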
MITF TRPM1 HTS – activators of MITF-driven TRPM1 promoter activity in SK-MEL-5 cells. AID 588334. 300,000 tested, 0.75% active. SK-MEL-5 TRPM1-promoter luciferase, 24 h; % of positive control, neutral wells = 0. activation, % at 12.5 µM;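 active = mean activation of at least 80% with every replicate also reaching 80%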;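 note: 0% = neutral control wells and 100% = parthenolide positive control wells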
Rtt109 Vps75 – blocks Candida albicans Rtt109/Vps75 acetyltransferase activity. purified Rtt109/Vps75, ThioGlo CoA-SH fluorescence, 4 h. inhibition, % at 34.9 µM. 330,000 tested, 0.16% active. AID 540336;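 active = inhibition of at least 50% in every replicate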
Target sequence (Q5AAJ8 whole entry, looked up): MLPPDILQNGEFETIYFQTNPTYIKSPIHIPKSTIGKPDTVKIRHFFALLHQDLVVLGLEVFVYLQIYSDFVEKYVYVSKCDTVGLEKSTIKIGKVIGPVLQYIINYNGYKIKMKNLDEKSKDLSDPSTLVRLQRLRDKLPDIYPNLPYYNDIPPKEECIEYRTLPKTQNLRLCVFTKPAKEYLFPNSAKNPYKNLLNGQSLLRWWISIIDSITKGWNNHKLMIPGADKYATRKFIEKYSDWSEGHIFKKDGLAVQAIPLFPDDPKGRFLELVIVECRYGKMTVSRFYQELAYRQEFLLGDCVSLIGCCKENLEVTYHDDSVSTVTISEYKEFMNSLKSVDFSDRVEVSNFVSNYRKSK
Numbers without * were called inactive. An excerpt weighted towards active compounds, which were near 3.1% of everything screened.

COc1cc2sc3ccc(C#Cc4ccccn4)cc3c(=O)c2cc1OC was read as esBAF inh 11, Wnt bcat act 14, C2C12 statin -14, MITF TRPM1 HTS 25 and Rtt109 Vps75 -5.
CO[C@@H](CN(C)Cc1cc(F)ccc1F)[C@@H](C)CN([C@H](C)CO)S(=O)(=O)c1ccc(F)cc1 was read as esBAF inh 2 and C2C12 statin -10.
For Cc1ccc(/C=C2\SC(=S)N(Cc3ccccc3)C2=O)o1 the results were esBAF inh 5, C2C12 statin -5, MITF TRPM1 HTS 8 and Rtt109 Vps75 1.
Brc1ccccc1/C=N/Nc1ccccn1 was read as Wnt bcat act 22, MITF TRPM1 HTS 35 and Rtt109 Vps75 10.
COc1ccc(-c2cc(C(=O)NCC3CCCO3)on2)cc1OC (stereo not given) was read as esBAF inh 4, Wnt bcat act 0, C2C12 statin -4, MITF TRPM1 HTS 8 and Rtt109 Vps75 4.
O=c1[nH]c(CSc2nc3ccccc3[nH]2)nc2c1cnn2-c1ccccc1 was read as Wnt bcat act -1, MITF TRPM1 HTS 13 and Rtt109 Vps75 2.
`CC(=O)c1c(C)[nH]c(C(=O)Nc2ccc(S(=O)(=O)N(C)C)cc2)c1C` gave Wnt bcat act 28, MITF TRPM1 HTS 0 and Rtt109 Vps75 -5.
Screening Cc1ccc(S(=O)(=O)N(C)C[C@H]2Oc3ncc(-c4ccncc4)cc3C(=O)N([C@@H](C)CO)C[C@@H]2C)cc1 returned esBAF inh -3 and C2C12 statin -5.
C[C@@H]1CN([C@@H](C)CO)C(=O)c2cc(NC(=O)Nc3ccc4c(c3)OCO4)ccc2O[C@@H](C)CCCCO[C@@H]1CN(C)C(=O)CCCN(C)C was read as esBAF inh 1.
Cc1ccc(NC(=O)c2ccccc2)cc1 was read as esBAF inh inconclusive, C2C12 statin 2 and Rtt109 Vps75 -24.
Screening COc1ccc(-c2cc(-c3ccc(OC)cc3)[nH]n2)cc1 returned esBAF inh 64*, Wnt bcat act 49*, C2C12 statin 9, MITF TRPM1 HTS inconclusive and Rtt109 Vps75 7.
COC(=O)c1sccc1NC(=O)Nc1ccc(C)cc1C was read as esBAF inh 8, Wnt bcat act 1, C2C12 statin 1, MITF TRPM1 HTS 13 and Rtt109 Vps75 -7.
`CCC(=O)N1C[C@@H](C)[C@@H](OC)CN(C)C(=O)c2cc(NC(=O)C3CCOCC3)ccc2OC[C@H]1C` gave esBAF inh 5 and C2C12 statin 10.
Cc1ccsc1C(=O)NNC(=S)NCC(C)C was read as esBAF inh 9, Wnt bcat act 3, C2C12 statin -1, MITF TRPM1 HTS 3 and Rtt109 Vps75 7.
`CCn1c(N)nc2ccccc21` gave esBAF inh 53*, Wnt bcat act -2, C2C12 statin 1, MITF TRPM1 HTS -10 and Rtt109 Vps75 6.
Screening NS(=O)(=O)c1ccc(N/N=C/C=C/c2ccccc2[N+](=O)[O-])cc1 returned esBAF inh 83*, Wnt bcat act 25, C2C12 statin -9, MITF TRPM1 HTS 64 and Rtt109 Vps75 3.
Screening COc1ccc2[nH]c(=O)c(CNc3cccc(C)c3)cc2c1 returned esBAF inh 56*, C2C12 statin 29, MITF TRPM1 HTS 15 and Rtt109 Vps75 -29.
Screening CC(C)CC#Cc1ccc2c(c1)O[C@@H](CN(C)Cc1cccc(F)c1)[C@H](C)CN([C@H](C)CO)S2(=O)=O returned esBAF inh -1.
`Cc1nn(CC(=O)N2CCN(C)CC2)c(=O)c2c1sc1ccccc12` gave esBAF inh 3, Wnt bcat act -2, C2C12 statin 4, MITF TRPM1 HTS -17 and Rtt109 Vps75 -5.
`Sc1oc(-c2ccccc2)cc1C=Nc1ccccc1` gave esBAF inh 85*, C2C12 statin -22, MITF TRPM1 HTS 23 and Rtt109 Vps75 -3.
Cc1c(C(=O)Nc2ccccc2)cnn1-c1ccccc1 was read as Wnt bcat act 63*, MITF TRPM1 HTS 72 and Rtt109 Vps75 -6.
Screening Nc1cc(SCc2ccc([N+](=O)[O-])cc2)ncn1 returned esBAF inh 10, Wnt bcat act 37*, C2C12 statin 8, MITF TRPM1 HTS 21 and Rtt109 Vps75 5.
For CCCc1cn(CC[C@H]2CC[C@@H](NS(=O)(=O)c3ccc(-c4ccccc4)cc3)[C@@H](CO)O2)nn1 the results were esBAF inh -9 and C2C12 statin 12.
Screening CNC(C)C#Cc1ccc2c(=O)c3cc(C)c(C)cc3oc2c1 (stereo not given) returned esBAF inh 69*, Wnt bcat act 9, C2C12 statin 3, MITF TRPM1 HTS 26 and Rtt109 Vps75 -1.
`C/C(=N\NC(=O)c1cccc(C)c1O)c1ccc(NC(=O)Cc2ccccc2)cc1` gave Wnt bcat act 13, MITF TRPM1 HTS 92* and Rtt109 Vps75 -5.
Oc1ccccc1C=NN=Cc1c(O)ccc2ccccc12 was read as Wnt bcat act 48*, MITF TRPM1 HTS 29 and Rtt109 Vps75 -6.
For Cc1c(OC(C)C(=O)NCC2CCC(C(=O)O)CC2)ccc2c3c(c(=O)oc12)CCCC3 (stereo not given) the results were esBAF inh -1, Wnt bcat act 2, C2C12 statin 95*, MITF TRPM1 HTS 2 and Rtt109 Vps75 0.
Cc1ccccc1C(=O)NC(NC(=S)Nc1ccc(S(N)(=O)=O)cc1)C(Cl)(Cl)Cl (stereo not given) was read as esBAF inh -3, Wnt bcat act -2, C2C12 statin 7, MITF TRPM1 HTS 13 and Rtt109 Vps75 58*.
For CCOC(=O)C(CC(=O)c1ccccc1)CC(=O)c1ccccc1 the results were esBAF inh 57*, Wnt bcat act 6, C2C12 statin -2, MITF TRPM1 HTS 87* and Rtt109 Vps75 -6.
`CC(C)C(=O)Nc1nc(-c2ccccc2)ns1` gave esBAF inh 56*, Wnt bcat act -5, C2C12 statin 3, MITF TRPM1 HTS 135* and Rtt109 Vps75 -4.
`Cn1sc(NC(=O)c2ccc(Cl)cc2)nc1=O` gave esBAF inh 46*, Wnt bcat act 21, C2C12 statin 0 and Rtt109 Vps75 -3.
`CCCN1C[C@@H](C)[C@H](OC)CN(C)C(=O)c2cc(NC(=O)c3cnccn3)ccc2OC[C@H]1C` gave esBAF inh 1 and C2C12 statin 15.
`CN(C)/N=C/C=C1\CCC/C(=C/c2cccs2)C1=O` gave esBAF inh 36, Wnt bcat act 52*, C2C12 statin -5, MITF TRPM1 HTS 53 and Rtt109 Vps75 -12.
O=C(Cc1c(Cl)cccc1Cl)OCc1ccccn1 was read as esBAF inh 49*, Wnt bcat act -1, C2C12 statin 2, MITF TRPM1 HTS inconclusive and Rtt109 Vps75 -10.
